For some of these results: Entries with a potency or affinity are not part of this list. The source made the active and inactive calls. Unless noted, no rule for the calls is given here.
Key:
[1] = antimalarial activity against Dd2 strain (AID 2302;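 active = growth inhibition above 50% at the single 2 µM test dose, taken to imply half-maximal potency below 2 µM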;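 also: 0% = DMSO untreated growth and 100% = chloroquine plus artemisinin killed control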); settings: P. falciparum Dd2 in RBCs, LDH growth readout, 72 h; at 2 µM; active compounds read high
[2] = human hepatoma cell viability loss – ATP luminescence, cytotoxicity control for P. falciparum antimalarial project, primary screen (AID 2303;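 active = inhibition above 50%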;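 also: 0% = DMSO wells and 100% = digitonin-killed cells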); settings: HepG2 viability, 24-48 h, at 10 µM, active compounds read high
[3] = molecular target: L-lactate dehydrogenase (Plasmodium falciparum (isolate CDC / Honduras)) (UniProt Q27743); experiment: PfLDH activity inhibition – cell lysate, 3D7 strain, counter-screen for P. falciparum growth inhibition project (AID 2304);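 also: 0% = vehicle and 100% = reference inhibitor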; settings: P. falciparum 3D7 crude extract, LDH APAD/NBT absorbance; at 2 µM; active compounds read high
Chain of L-lactate dehydrogenase (Plasmodium falciparum (isolate CDC / Honduras)) (Q27743 whole entry, looked up): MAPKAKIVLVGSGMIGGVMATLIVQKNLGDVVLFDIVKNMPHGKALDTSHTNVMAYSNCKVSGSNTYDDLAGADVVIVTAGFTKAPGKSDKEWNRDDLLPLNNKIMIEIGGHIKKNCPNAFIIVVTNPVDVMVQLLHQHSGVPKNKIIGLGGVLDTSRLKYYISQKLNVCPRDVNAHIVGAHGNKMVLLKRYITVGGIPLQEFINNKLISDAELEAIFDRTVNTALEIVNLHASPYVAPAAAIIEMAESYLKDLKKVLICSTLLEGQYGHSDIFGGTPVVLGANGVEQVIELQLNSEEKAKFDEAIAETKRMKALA

[4] = inhibition of 3D7 malaria parasite growth – strain 3D7 (AID 2306);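 also: 0% = DMSO wells and 100% = chloroquine plus artemisinin control wells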; settings: P. falciparum 3D7 erythrocytic growth, LDH absorbance, 72 h; at 2 µM; active compounds read high
[5] = molecular target: Calcium-dependent protein kinase 1 (Plasmodium falciparum (isolate 3D7)) (UniProt P62344); experiment: PfCDPK1 kinase inhibitors, biochemical, TCAMS library (AID 1159585; cut-off not given, nearly all actives have IC50 up to about 0.98 µM;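 also: inhibitors leave more ATP so luminescence rises with inhibition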); settings: recombinant PfCDPK1, Kinase-Glo ATP depletion luminescence
Chain of Calcium-dependent protein kinase 1 (Plasmodium falciparum (isolate 3D7)) (P62344 whole entry, looked up): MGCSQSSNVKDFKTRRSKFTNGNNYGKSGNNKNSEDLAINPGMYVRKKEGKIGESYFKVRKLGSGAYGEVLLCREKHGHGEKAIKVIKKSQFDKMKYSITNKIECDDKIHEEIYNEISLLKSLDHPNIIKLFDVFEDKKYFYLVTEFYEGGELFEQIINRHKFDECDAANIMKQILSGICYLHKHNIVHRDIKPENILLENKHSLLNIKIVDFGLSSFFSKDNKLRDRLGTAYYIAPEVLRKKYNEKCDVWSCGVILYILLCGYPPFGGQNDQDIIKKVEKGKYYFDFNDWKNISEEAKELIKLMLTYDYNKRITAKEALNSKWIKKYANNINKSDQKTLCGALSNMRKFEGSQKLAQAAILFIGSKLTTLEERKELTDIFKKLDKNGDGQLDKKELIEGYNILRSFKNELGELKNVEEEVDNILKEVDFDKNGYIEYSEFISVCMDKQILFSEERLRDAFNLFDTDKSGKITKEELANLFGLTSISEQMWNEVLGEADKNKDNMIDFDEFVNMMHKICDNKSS

[6] = molecular target: Plasmodium falciparum protein kinase 6 (PK6, PF3D7_1337100) (UniProt Q8IDW1); experiment: PfPK6 kinase inhibitors, biochemical, TCAMS library (AID 1159586); settings: recombinant PfPK6, Kinase-Glo ATP depletion luminescence
Chain of Plasmodium falciparum protein kinase 6 (PK6, PF3D7_1337100) (Q8IDW1 1-305): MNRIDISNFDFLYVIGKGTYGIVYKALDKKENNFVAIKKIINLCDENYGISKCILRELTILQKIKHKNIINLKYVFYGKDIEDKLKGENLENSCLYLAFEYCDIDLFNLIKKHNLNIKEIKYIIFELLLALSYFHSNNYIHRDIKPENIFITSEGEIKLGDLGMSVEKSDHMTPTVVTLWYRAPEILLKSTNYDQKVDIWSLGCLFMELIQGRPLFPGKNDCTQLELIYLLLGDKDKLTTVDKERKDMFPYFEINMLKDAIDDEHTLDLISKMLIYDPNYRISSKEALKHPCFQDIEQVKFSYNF

[7] = molecular target: Protein kinase 7 (PK7), Plasmodium falciparum 3D7 (PF3D7_0213400) (UniProt Q7YTF7); experiment: inhibition of Plasmodium PK7 catalytic activity – biochemical, TCAMS antimalarial set, Kinase-Glo luminescence (AID 1159587); settings: recombinant PfPK7, Kinase-Glo ATP depletion luminescence
Chain of Protein kinase 7 (PK7), Plasmodium falciparum 3D7 (PF3D7_0213400) (Q7YTF7 1-343): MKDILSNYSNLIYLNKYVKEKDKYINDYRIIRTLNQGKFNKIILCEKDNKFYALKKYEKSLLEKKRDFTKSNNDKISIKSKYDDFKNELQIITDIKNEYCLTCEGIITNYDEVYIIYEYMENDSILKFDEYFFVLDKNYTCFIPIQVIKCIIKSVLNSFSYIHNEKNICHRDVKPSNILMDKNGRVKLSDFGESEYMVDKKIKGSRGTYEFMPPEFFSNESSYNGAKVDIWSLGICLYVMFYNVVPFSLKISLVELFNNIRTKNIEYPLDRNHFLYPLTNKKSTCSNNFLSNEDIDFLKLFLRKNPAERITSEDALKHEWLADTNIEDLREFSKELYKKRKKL

[8] = molecular target: Calcium-dependent protein kinase 4 (Plasmodium falciparum (isolate 3D7)) (UniProt Q8IBS5); experiment: PfCDPK4 kinase inhibitors, biochemical, TCAMS library (AID 1159588; cut-off not given, nearly all actives have IC50 up to about 0.91 µM); settings: recombinant PfCDPK4, Kinase-Glo ATP depletion luminescence
Chain of Calcium-dependent protein kinase 4 (Plasmodium falciparum (isolate 3D7)) (Q8IBS5 whole entry, looked up): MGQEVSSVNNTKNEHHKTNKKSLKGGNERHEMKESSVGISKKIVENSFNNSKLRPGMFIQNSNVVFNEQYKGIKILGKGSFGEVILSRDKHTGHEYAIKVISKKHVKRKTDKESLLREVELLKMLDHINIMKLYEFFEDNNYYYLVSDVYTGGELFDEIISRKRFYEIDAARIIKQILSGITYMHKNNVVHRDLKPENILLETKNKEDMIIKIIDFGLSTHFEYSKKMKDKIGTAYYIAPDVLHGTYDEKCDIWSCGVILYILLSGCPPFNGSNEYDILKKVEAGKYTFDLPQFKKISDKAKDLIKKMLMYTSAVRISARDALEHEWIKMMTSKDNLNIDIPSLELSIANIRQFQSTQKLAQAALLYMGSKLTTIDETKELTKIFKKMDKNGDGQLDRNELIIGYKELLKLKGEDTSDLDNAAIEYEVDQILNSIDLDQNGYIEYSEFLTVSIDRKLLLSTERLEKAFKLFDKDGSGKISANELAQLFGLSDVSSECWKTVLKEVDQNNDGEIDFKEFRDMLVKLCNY

Cc1cccc2[nH]c(-c3ccc(-c4cccc(CNCc5ccc(CN)cc5)c4)s3)nc12
inactive: growth inhibition [1] 48% | inhibition [2] 11% | inhibition [3] -2% | outcome [5] | outcome [6] | outcome [7] | outcome [8]
active: growth inhibition [4] 99%

Cc1cc(-c2ccc(CNCc3ccsc3)cc2)ccc1S(=O)(=O)NCCN1CCCC1
active: inhibition [2] 57% | growth inhibition [4] 99%
inactive: growth inhibition [1] 49% | inhibition [3] -1% | outcome [5] | outcome [6] | outcome [7] | outcome [8]

O=C(NCCc1ccccc1)N(Cc1ccccc1-c1ccc(CNCCc2ccccc2)cc1)C1CCN(Cc2ccccc2)CC1
inactive: inhibition [3] 5% | outcome [5] | outcome [6] | outcome [7] | outcome [8]
active: growth inhibition [1] 91% | inhibition [2] 99% | growth inhibition [4] 97%

CCN1CCC(N(Cc2ccc(-c3ccc(C(F)(F)F)cc3)cc2)C(=O)Cn2c(CCc3cccc(F)c3F)cc(=O)c3cn(C)nc32)CC1
inactive: inhibition [2] 27% | inhibition [3] 2% | outcome [5] | outcome [6] | outcome [7] | outcome [8]
active: growth inhibition [1] 87% | growth inhibition [4] 95%

CC(C)c1nc(N2CCN(C(=S)NCc3ccccc3)CC2)c(C#N)c2c1COC(C)(C)C2
active: growth inhibition [1] 100% | growth inhibition [4] 99%
inactive: inhibition [2] -7% | inhibition [3] 6% | outcome [5] | outcome [6] | outcome [7] | outcome [8]

Cc1cc(OCCCn2ccnc2)ccc1-c1csc(NC(N)=NCc2ccccc2)n1
active: growth inhibition [4] 92%
inactive: growth inhibition [1] 42% | inhibition [2] 26% | inhibition [3] 2% | outcome [5] | outcome [6] | outcome [7] | outcome [8]

CN1CCN(Cc2ccc(-c3ccc4c(Nc5ccc(Oc6ccccc6)cc5)ccnc4c3)o2)CC1
active: growth inhibition [1] 99% | growth inhibition [4] 99%
inactive: inhibition [2] 23% | inhibition [3] 0% | outcome [5] | outcome [6] | outcome [7] | outcome [8]

CCN(CC)CCCCNc1cc(-c2[nH]c(C(C)(C)C)nc2-c2ccc3cc(OC)ccc3c2)ccn1
active: growth inhibition [1] 76% | growth inhibition [4] 85%
inactive: inhibition [2] 23% | inhibition [3] 5% | outcome [5] | outcome [6] | outcome [7] | outcome [8]

O=C(Nc1ccc2c(c1)CCN(C1CCC1)CC2)c1ccc(-c2cn3ccccc3n2)cc1
active: growth inhibition [4] 102%
inactive: growth inhibition [1] 42% | inhibition [2] 13% | inhibition [3] 2% | outcome [5] | outcome [6] | outcome [7] | outcome [8]

COc1ccc(F)cc1-c1ccc(C(=O)N2CCCN(c3ccc(C(F)(F)F)cn3)CC2)cc1
active: growth inhibition [1] 100% | growth inhibition [4] 101%
inactive: inhibition [2] 4% | inhibition [3] -3% | outcome [5] | outcome [6] | outcome [7] | outcome [8]

NC(N)=Nc1nc(-c2cccc(NCCCCCCCCON3C(N)=NC(N)=NC34CCCCC4)c2)cs1
active: growth inhibition [4] 97%
inactive: growth inhibition [1] 42% | inhibition [2] 3% | inhibition [3] -2% | outcome [5] | outcome [6] | outcome [7] | outcome [8]

Nc1cc(-c2ccc3c(N)nccc3c2)ccc1Cl
inactive: growth inhibition [1] 4% | inhibition [2] 1% | inhibition [3] -2% | outcome [5] | outcome [6] | outcome [7] | outcome [8]
active: growth inhibition [4] 91%

CCOc1cc(N)c2nc3ccc([N+](=O)[O-])cc3cc2c1
active: growth inhibition [1] 78% | inhibition [2] 73% | growth inhibition [4] 100%
inactive: inhibition [3] 7% | outcome [5] | outcome [6] | outcome [7] | outcome [8]

O=c1cc(NCCCNCc2cc(Cl)c(Cl)cc2Cl)[nH]c2ccccc12
active: growth inhibition [4] 93%
inactive: growth inhibition [1] 20% | inhibition [2] 7% | inhibition [3] -1% | outcome [5] | outcome [6] | outcome [7] | outcome [8]

CCCN(CCC)c1nn2c(=O)c(C(=O)N3CCN(Cc4ccccc4)CC3)cnc2s1
active: growth inhibition [1] 89% | growth inhibition [4] 84%
inactive: inhibition [2] -22% | inhibition [3] -2% | outcome [5] | outcome [6] | outcome [7] | outcome [8]

Cc1nc2nc(N)nc(N)c2c(C)c1Cc1ccccc1I
inactive: growth inhibition [1] -5% | inhibition [3] 5% | outcome [5] | outcome [6] | outcome [7] | outcome [8]
active: inhibition [2] 63% | growth inhibition [4] 96%

O=C(NCCc1ccccc1)[C@H](Cc1ccccc1)Nc1ccnc(NCC2CCCCC2)n1
active: growth inhibition [1] 53% | growth inhibition [4] 86%
inactive: inhibition [2] 11% | inhibition [3] 2% | outcome [5] | outcome [6] | outcome [7] | outcome [8]

Cc1cc(Br)cnc1CCCCNc1cc(=O)c2ccccc2[nH]1
active: growth inhibition [1] 64% | growth inhibition [4] 91%
inactive: inhibition [2] -1% | inhibition [3] -1% | outcome [5] | outcome [6] | outcome [7] | outcome [8]

Cc1cc(OCCCN2CCCCC2)ccc1NC(=O)COc1ccc(Cl)cc1C(=O)c1cc(Cl)cc(C#N)c1
active: growth inhibition [4] 93%
inactive: growth inhibition [1] 16% | inhibition [2] 28% | inhibition [3] -8% | outcome [5] | outcome [6] | outcome [7] | outcome [8]

Cc1cc(NCc2ccccc2)nc2cc(O)ccc12
inactive: inhibition [2] -7% | inhibition [3] 6% | outcome [5] | outcome [6] | outcome [7] | outcome [8]
active: growth inhibition [1] 80% | growth inhibition [4] 98%

CN1CCN(CCCCNc2c3ccccc3nc3ccccc23)CC1
inactive: growth inhibition [1] -7% | inhibition [2] 37% | inhibition [3] 4% | outcome [5] | outcome [6] | outcome [7] | outcome [8]
active: growth inhibition [4] 101%

OCCOCn1cnc2cnc(N[C@H]3OC[C@H](O)[C@@H](O)[C@@H]3O)nc21
active: growth inhibition [4] 82%
inactive: growth inhibition [1] -2% | inhibition [2] 42% | inhibition [3] 0% | outcome [5] | outcome [6] | outcome [7] | outcome [8]

COc1cccc(-c2nn(C)c3sc(C(=O)NCCN4CCN(c5ccccc5F)CC4)cc23)c1
active: growth inhibition [4] 85%
inactive: growth inhibition [1] 40% | inhibition [2] 9% | inhibition [3] -5% | outcome [5] | outcome [6] | outcome [7] | outcome [8]

COc1ccc2nc(-c3ccccc3)cc(NCCCNc3cc(-c4ccccc4)nc4ccc(OC)cc34)c2c1
active: growth inhibition [1] 99% | inhibition [2] 100% | growth inhibition [4] 99%
inactive: inhibition [3] 9% | outcome [5] | outcome [6] | outcome [7] | outcome [8]

COc1cccc(-c2cc(-c3ccc(NC(=O)c4ccccc4)cc3)c3c(N)ncnc3n2)c1
inactive: inhibition [2] -4% | inhibition [3] 0% | outcome [5] | outcome [6] | outcome [7] | outcome [8]
active: growth inhibition [1] 98% | growth inhibition [4] 99%

Cc1nc2ccc3ccc(CNc4ccc(C(=O)N[C@@H](CCC(=O)O)C(=O)O)cc4)cc3c2c(=O)[nH]1
active: growth inhibition [1] 95% | growth inhibition [4] 89%
inactive: inhibition [2] 32% | inhibition [3] 0% | outcome [5] | outcome [6] | outcome [7] | outcome [8]

CCCCCCN1CCC(NCc2cccc(C(F)(F)F)c2)CC1
active: growth inhibition [1] 82% | growth inhibition [4] 103%
inactive: inhibition [2] 18% | inhibition [3] -6% | outcome [5] | outcome [6] | outcome [7] | outcome [8]

CCCCCCN1CCC(NCc2ccc(CN(C)C)cc2)CC1
inactive: growth inhibition [1] 26% | inhibition [2] 18% | inhibition [3] 1% | outcome [5] | outcome [6] | outcome [7] | outcome [8]
active: growth inhibition [4] 92%

O=C(NCc1ccccc1)NC1CCN(c2ccnc3cc(Cl)ccc23)C1 (stereo not drawn)
active: growth inhibition [1] 99% | growth inhibition [4] 94%
inactive: inhibition [2] 13% | inhibition [3] -2% | outcome [5] | outcome [6] | outcome [7] | outcome [8]

COc1cccc(-c2ccc3c(-c4cccc(NC(C)=O)c4)cnc(N)c3c2)c1
inactive: inhibition [3] -6% | outcome [5] | outcome [6] | outcome [7] | outcome [8]
active: growth inhibition [1] 83% | inhibition [2] 71% | growth inhibition [4] 99%

Cc1cc(NN=Cc2cccc([N+](=O)[O-])c2)c2ccccc2n1
active: growth inhibition [1] 98% | growth inhibition [4] 101%
inactive: inhibition [2] -9% | inhibition [3] 3% | outcome [5] | outcome [6] | outcome [7] | outcome [8]

CC(C)c1ccc(NC(=O)c2ccc(NCCCN(C)Cc3ccccc3)c([N+](=O)[O-])c2)cc1
inactive: growth inhibition [1] 35% | inhibition [2] 21% | inhibition [3] -2% | outcome [5] | outcome [6] | outcome [7] | outcome [8]
active: growth inhibition [4] 101%

CC(CCc1ccc(OCc2ccccc2)cc1)NCC(O)c1ccccc1 (stereo not drawn)
active: growth inhibition [1] 72% | growth inhibition [4] 86%
inactive: inhibition [2] 9% | inhibition [3] -1% | outcome [5] | outcome [6] | outcome [7] | outcome [8]

O=C(Cc1ccc(-n2cnnn2)cc1)N(Cc1cncn1Cc1cccc(C(F)(F)F)c1)CC1CC1
active: growth inhibition [4] 86%
inactive: growth inhibition [1] -2% | inhibition [2] -12% | inhibition [3] 0% | outcome [5] | outcome [6] | outcome [7] | outcome [8]

O=C(NCc1ccc(Cl)c(Cl)c1)c1ccc(-c2nc3cc(F)c(F)cc3[nH]2)cc1
active: growth inhibition [4] 81%
inactive: growth inhibition [1] 12% | inhibition [2] -2% | inhibition [3] -2% | outcome [5] | outcome [6] | outcome [7] | outcome [8]

N#Cc1ccc(CCNc2nccc(-c3cccc(CN4CCNCC4)c3)n2)cc1
active: growth inhibition [4] 83%
inactive: growth inhibition [1] -3% | inhibition [2] 5% | inhibition [3] 3% | outcome [5] | outcome [6] | outcome [7] | outcome [8]

CCOc1cc(Cc2cnc(N)nc2N)cc(OCC)c1O
active: growth inhibition [4] 89%
inactive: growth inhibition [1] -1% | inhibition [2] 6% | inhibition [3] 3% | outcome [5] | outcome [6] | outcome [7] | outcome [8]

O=C(Nc1ccc(CCNCc2ccccc2)cc1)Nc1ccc(OC(F)(F)F)cc1
inactive: growth inhibition [1] 22% | inhibition [2] -2% | inhibition [3] -2% | outcome [5] | outcome [6] | outcome [7] | outcome [8]
active: growth inhibition [4] 102%

Cc1ccc(NC(=O)c2ccc(CN3CCCN(CC4CCCCC4)CC3)cc2)cc1
active: growth inhibition [4] 93%
inactive: growth inhibition [1] 42% | inhibition [2] 41% | inhibition [3] -3% | outcome [5] | outcome [6] | outcome [7] | outcome [8]

O=C(Cc1cccc(O)c1)Nc1ccc(-c2cccc(-c3nc4ccc(C(F)(F)F)cc4[nH]3)c2)cc1
active: growth inhibition [4] 86%
inactive: growth inhibition [1] 1% | inhibition [2] 14% | inhibition [3] 2% | outcome [5] | outcome [6] | outcome [7] | outcome [8]

CS(=O)(=O)c1ccc(CNCc2ccc(-c3cccc(-c4nc5ccccc5[nH]4)c3)cc2)cc1
inactive: inhibition [2] 17% | inhibition [3] -7% | outcome [5] | outcome [6] | outcome [7] | outcome [8]
active: growth inhibition [1] 88% | growth inhibition [4] 100%

From PubChem BioAssay
